Prx2 Sm inh = Schistosoma Mansoni Peroxiredoxins (Prx2); S. mansoni Prx2 activity coupled to TGR/GSH (TGR is thioredoxin glutathione reductase), NADPH fluorescence loss, qHTS; Schistosoma mansoni peroxiredoxin 2 (Prx2); Potency, µM; 65,000 tested, 0.07% active
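Prx2 activity was followed as the loss of NADPH fluorescence (ex 365/em 450 nm), read every 30 sec for 8 min after H2O2 start. The enzyme mix (50 nM Prx2, 25 nM TGR, GSH, NADPH; pH 7.4 phosphate buffer) was incubated with compound for 15 min at room temperature first.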
AmpC inh no det = Promiscuous and Specific Inhibitors of AmpC Beta-Lactamase (assay without detergent); 71,000 tested, 1.8% active; AID 585, 2007; AmpC nitrocefin hydrolysis, absorbance 480 nm, no detergent; P00811; Potency, µM (titrated, usually from 28.7 µM), for the others: at the highest dose activity change, negative = inhibition; also: % of control where 0% means no effect
Target sequence (P00811 whole entry, looked up): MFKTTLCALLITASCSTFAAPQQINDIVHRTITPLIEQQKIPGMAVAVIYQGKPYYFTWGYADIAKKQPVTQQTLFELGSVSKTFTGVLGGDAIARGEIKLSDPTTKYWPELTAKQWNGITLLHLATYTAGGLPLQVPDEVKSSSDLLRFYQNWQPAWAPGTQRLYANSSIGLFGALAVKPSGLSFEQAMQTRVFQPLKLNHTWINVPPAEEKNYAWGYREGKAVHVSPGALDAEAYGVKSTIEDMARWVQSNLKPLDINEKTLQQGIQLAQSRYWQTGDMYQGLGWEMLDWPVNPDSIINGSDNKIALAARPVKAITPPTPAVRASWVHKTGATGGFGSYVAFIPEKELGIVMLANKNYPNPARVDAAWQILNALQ
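Enzyme, pH 7.0 phosphate. Compound titrations were pre-incubated with AmpC for 15 min at room temperature before nitrocefin (stock 800 uM) addition; product formation was recorded at 480 nm every 20 s for 4 min.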
Anthrax LT inh = qHTS Assay for Anthrax Lethal Toxin Internalization; 70,000 tested, 0.67% active; Cells, anthrax lethal toxin internalization, FRET ratio (460/530); AID 912, 2007; Potency, µM (top dose mostly 40 µM), inactives show top-dose activity change, negative = inhibition, hits mostly inhibitors; also: % is scaled to controls: 0 for no effect and ±100 for the full control effect; nearly all actives have a fitted effect of over 50% in size
AmpC inh det = Promiscuous and Specific Inhibitors of AmpC Beta-Lactamase (assay with detergent). P00811. purified AmpC, nitrocefin hydrolysis with detergent. Potency, µM (titrated, usually from 28.7 µM), inactives show at the top dose activity change, negative = inhibition. 71,000 tested, 0.09% active. AID 584, 2007; active = well fitted curve in the direction sought with a large enough effect; inconclusive = small, poorly fitted or top-dose-only effect; also: % is scaled to controls: 0 for no effect and ±100 for the full control effect
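E. coli AmpC (5.3 nM) in 20 mM phosphate pH 7.0 with 0.01% Triton X-100, preincubated 15 min RT with compound; nitrocefin (2 uL of 800 uM stock) hydrolysis followed by 480 nm absorbance every 20 s over 4 min.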
An asterisk follows results filed as active; [ ] = another dose, or the depositor's remark. An excerpt weighted towards active compounds, which were near 2.6% of everything screened. Unless noted, calls follow the shape of the full dose curve. Potency is read from the fitted curve at half-maximal effect.

How did Nc1nc2n(n1)C(c1ccco1)CC(c1ccc(F)cc1)N2 (stereo not given) do in these assays?
Prx2 Sm inh: >57; AmpC inh no det: 33%; Anthrax LT inh: -3%; AmpC inh det: 13%

Results for CCc1ccc(C(=O)CSC2=C(C#N)C(c3ccco3)C(C(C)=O)=C(C)N2)cc1 (stereo not given) ?
AmpC inh no det: 13µM*; Anthrax LT inh: inconclusive; AmpC inh det: 10%

How did COc1ccc2ccccc2c1C1CC(=O)N2CN(C)CSC2=C1C#N (stereo not given) do in these assays?
Prx2 Sm inh: >57; AmpC inh no det: 26%; Anthrax LT inh: -28%; AmpC inh det: -7%

Results for CCn1c(=O)c2cc(C(=O)NCCN3CCOCC3)sc2c2ccccc21 ?
Prx2 Sm inh: >57; AmpC inh no det: 4µM*[single pt active]; Anthrax LT inh: -9%; AmpC inh det: 12%

How did O=c1oc2ccccc2n1CCn1c2ccccc2c2nc3ccccc3nc21 do in these assays?
Prx2 Sm inh: >57; AmpC inh no det: -4%; Anthrax LT inh: 9%; AmpC inh det: -3%

Results for CN(C)C(=O)c1ccc(-c2nc(NCc3ccccc3)c3ccccc3n2)cc1 ?
Prx2 Sm inh: >57; AmpC inh no det: 90%; Anthrax LT inh: -14%; AmpC inh det: 14%

How did Cc1ccccc1N1C(=O)c2sc3nc4c(c(=O)n3c2C1=O)CCC4 do in these assays?
AmpC inh no det: -17%; Anthrax LT inh: 13µM*; AmpC inh det: 11%

Results for O=C(NC1CCCC1)c1ccc(CS(=O)(=O)c2ccc(Br)cc2)o1 ?
Prx2 Sm inh: >57; AmpC inh no det: 4µM*[single pt active]; Anthrax LT inh: -26%; AmpC inh det: 8%

Results for COCCNC(=O)c1cc2c(-c3ccc(Cl)cc3)nn(C)c2s1 ?
Prx2 Sm inh: >57; AmpC inh no det: 128%; Anthrax LT inh: -22%; AmpC inh det: 11%

How did Cc1c(C)c2cc(Cl)c(O)c(CN(C)C)c2oc1=O do in these assays?
AmpC inh no det: -1%; Anthrax LT inh: 11%; AmpC inh det: 0%

What do the screens show for `c1ccc(CCNc2ccc3nncn3n2)cc1`?
Prx2 Sm inh: >57; AmpC inh no det: 3.2µM*[single pt active]; Anthrax LT inh: -13%; AmpC inh det: 12%

Results for Cc1ccc(-c2noc(CN3C(C)CCCC3C)n2)cc1 (stereo not given) ?
Prx2 Sm inh: >57; AmpC inh no det: 4µM*[single pt active]; Anthrax LT inh: -12%; AmpC inh det: 12%

Results for COc1ccc(C2CC(c3ccc(Cl)cc3Cl)n3nc(N)nc3N2)cc1 (stereo not given) ?
Prx2 Sm inh: >57; AmpC inh no det: 108%; Anthrax LT inh: 14%; AmpC inh det: 14%

What do the screens show for `COc1cc(OC)c(C2CC(=O)N3CN(C)CSC3=C2C#N)cc1OC` (stereo not given)?
Prx2 Sm inh: >57; AmpC inh no det: 4µM*[single pt active]; Anthrax LT inh: -23%; AmpC inh det: 9%

Results for COc1ccc(S(=O)(=O)Cc2ccc(C(=O)N3CCC(C(N)=O)CC3)o2)cc1 ?
Prx2 Sm inh: >57; AmpC inh no det: 6%; Anthrax LT inh: 9%; AmpC inh det: 5%

What do the screens show for `COc1ccc(CCNC(=O)C2(C)CCC(=O)N2CCC(C)C)cc1OC` (stereo not given)?
Prx2 Sm inh: >57; AmpC inh no det: 4µM*[single pt active]; Anthrax LT inh: -21%; AmpC inh det: 18%

What do the screens show for `CSc1ccc2c(c1)N(CC[C@H]1CCCCN1C)c1ccccc1S2`?
Prx2 Sm inh: >57; AmpC inh no det: 68%[12.8 µM]; Anthrax LT inh: 10µM*; AmpC inh det: 1%[12.8 µM]

How did Cn1c(C(=O)N2CCN(c3ccccn3)CC2)cc2c(=O)n(C)c3ccccc3c21 do in these assays?
Prx2 Sm inh: >57; AmpC inh no det: 4µM*[single pt active]; Anthrax LT inh: 14%; AmpC inh det: 14%

Results for N#Cc1ccccc1Cn1c(=O)n(-c2ccc(CC(=O)NCc3ccco3)cc2)c(=O)c2sccc21 ?
Prx2 Sm inh: >57; AmpC inh no det: 4µM*[single pt active]; Anthrax LT inh: inconclusive; AmpC inh det: 10%

What do the screens show for `Cc1cc2c(nc1C)CCCN2C[C@H](O)CN1CCCc2nc(-c3ccc(Br)cc3)ccc21`?
Anthrax LT inh: 11%[8 µM]

How did COC(=O)CC1=COC(O)C2C(CO)=CC[C@@H]12 (stereo not given in full) do in these assays?
Anthrax LT inh: -15%[8 µM]

What do the screens show for `N#Cc1cccc(-c2nc(NCc3ccccc3)c3ccccc3n2)c1`?
Prx2 Sm inh: >57; AmpC inh no det: -6%; Anthrax LT inh: inconclusive; AmpC inh det: 11%

Bioassay records as filed in PubChem BioAssay.
